Assay [1] is described as follows: qHTS assay to identify small molecule agonists of the estrogen receptor alpha (ER-alpha) signaling pathway in the presence of an antagonist - cell viability counter screen (AID 1259386).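 Note: cells exposed to compounds for 22 h at 37 °C before the viability read; nearly all actives have a fitted effect of over 30% in size.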 Note: potency is the fitted concentration of half-maximal effect. Put shortly: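 Cell viability in VM7Luc4E2 cells (endogenous full-length ER-alpha) measured by CellTiter-Fluor fluorescence in the same wells as the luciferase screen. Cells pre-cultured 5 days in charcoal-stripped serum, then treated 22 h with compounds at 15 concentrations plus 10.0nM ICI-182,780.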

In assay [2] the target is Progesterone receptor (Homo sapiens) (UniProt P06401). Kind of assay: qHTS assay to identify small molecule agonists of the progesterone receptor (PR) signaling pathway (AID 1346784; calls by dose curve; note: nearly all actives have a fitted effect of over 30% in size). An outline of the steps:
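HEK 293T PR-UAS-bla reporter cells, 2% charcoal-stripped FBS; 6 hr settle at 37C/5% CO2, compound (DMSO) 16 hr, LiveBLAzer B/G FRET substrate 2 hr RT, fluorescence intensity read.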

For assay [3] the target is unchanged. Put plainly: qHTS assay to identify small molecule antagonists of the progesterone receptor (PR) signaling pathway (AID 1346795; active = well fitted inhibition curve with a large enough effect in the signal ratio in the repeat runs, not every such curve was filed as active; the % refers to the signal ratio; note: potency is the fitted concentration of half-maximal effect). Put shortly:
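Beta-lactamase reporter, HEK293T PR-UAS-bla line; 2% charcoal-stripped FBS; 6 hr pre-incubation, 37C/5% CO2. Compound + R5020 1 nM final, 16 hr. LiveBLAzer B/G FRET substrate, 2 hr RT; fluorescence intensity read.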
On the technique in general: Quantitative high-throughput screening tests each substance at several concentrations.

Assay [4] in a line: qHTS assay to identify small molecule antagonists of the progesterone receptor (PR) signaling pathway - cell viability counter screen (AID 1346798). Note: nearly all actives have a fitted effect of over 50% in size. Note: potency is the fitted concentration of half-maximal effect. Put shortly:
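Luminescence readout (CellTiter-Glo, 30 min, RT) of viability in PR-UAS-bla HEK293T cells exposed to compound and R5020 agonist for 16 hr at 37C, 5% CO2; run in the same wells as the beta-lactamase reporter read.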

Assay [5] is described as follows: qHTS assay to identify small molecule agonists of the progesterone receptor (PR) signaling pathway - cell viability counter screen (AID 1346799; calls by dose curve; note: nearly all actives have a fitted effect of over 45% in size; note: potency is the fitted concentration of half-maximal effect). Put shortly: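 HEK293T PR-UAS-bla, 3,000 cells/well, 2% charcoal-stripped FBS; 6 h settle, compound 16 h at 37C/5% CO2; LiveBLAzer 2 h RT, then CellTiter-Glo 30 min RT, luminescence read.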
The nature of assay [6]: qHTS assay to identify small molecule antagonists of the TGF-beta/Smad signaling pathway - cell viability counter screen (AID 1346824). Note: nearly all actives have a fitted effect of over 50% in size. Note: potency is the fitted concentration of half-maximal effect. An outline of the steps: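 SBE-bla HEK 293T cells, incubated overnight, then compound plus 0.25 ng/mL TGF-beta1 (stock added) for 5 hr at 37 C. Viability was read in the same wells by CellTiter-Glo luminescence after 30 min at room temperature.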

A short description of assay [7]: qHTS assay to identify small molecule agonists of the TGF-beta/Smad signaling pathway - cell viability counter screen (AID 1346829). Note: nearly all actives have a fitted effect of over 45% in size. Note: potency is the fitted concentration of half-maximal effect. An outline of the steps: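 Cytotoxicity counter screen: CellTiter-Glo luminescence (30 min, room temperature) measured in the SBE-bla HEK 293T reporter wells after 5 hr compound treatment at 37 C and the 2 hr substrate step.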
Assay [8] in a line: qHTS assay to identify small molecule agonists of the TGF-beta/Smad signaling pathway (AID 1346859; active = well fitted activation curve with a large enough effect in the signal ratio in the repeat runs, not every such curve was filed as active; the % refers to the signal ratio; note: series mostly up to about 77 µM). An outline of the steps:
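Read-out: fluorescence at 460 and 530 nm (405 nm excitation) after a 2 hr room-temperature incubation with beta-lactamase FRET substrate. SBE-bla HEK 293T cells had been treated with test compounds for 5 hr at 37 C.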

Assay [9] deals with Thyrotropin-releasing hormone receptor (Homo sapiens) (UniProt P34981). Put plainly: qHTS assay to identify small molecule antagonists of the thyrotropin-releasing hormone receptor (TRHR) signaling pathway (AID 1346877; active = well fitted inhibition curve with a large enough effect in the repeat runs, not every such curve was filed as active; note: series mostly up to about 51 µM). An outline of the steps:
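TRHR-expressing HEK293 cells loaded with calcium dye for 2 h at 37 C; compounds pre-incubated 5 min at room temperature before TRH challenge at 1 nM final. Intracellular calcium fluorescence read kinetically for 3 min; 15 concentrations in triplicate.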

For assay [10] the target is unchanged. Kind of assay: qHTS assay to identify small molecule agonists of the thyrotropin-releasing hormone receptor (TRHR) signaling pathway (AID 1346891; calls by dose curve; note: series mostly up to about 58 µM). An outline of the steps:
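HEK293/TRHR cells, 1500 per well, 18 h 37 °C; Ca dye 2 h 37 °C; pin-tool compound addition (agonist mode); kinetic fluorescence 3 min, 1 s reads; 15 concentrations, triplicate.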

For 24 compounds, Potency and outcome results are on record in PubChem BioAssay (Tox21).

The structures appear in SMILES notation. Where “and” joins values, the source holds several entries; their conditions need not be identical. Identical values can stand only once. Records with an inconclusive call do not appear. Some structures have more than one record in an assay (separate samples or runs), and their calls can disagree. Calls of active or inactive are those of the source. Unless noted, calls come from the whole dose curve; as a rule, active = well fitted curve in the direction sought with a large enough effect in the repeat runs; inconclusive = weak or mixed curves; inactive = no such curve, though single readings can be large; an effect the other way counts as inactive or inconclusive.

Thyrotropin-releasing hormone receptor (Homo sapiens), sequence (P34981 whole entry, looked up): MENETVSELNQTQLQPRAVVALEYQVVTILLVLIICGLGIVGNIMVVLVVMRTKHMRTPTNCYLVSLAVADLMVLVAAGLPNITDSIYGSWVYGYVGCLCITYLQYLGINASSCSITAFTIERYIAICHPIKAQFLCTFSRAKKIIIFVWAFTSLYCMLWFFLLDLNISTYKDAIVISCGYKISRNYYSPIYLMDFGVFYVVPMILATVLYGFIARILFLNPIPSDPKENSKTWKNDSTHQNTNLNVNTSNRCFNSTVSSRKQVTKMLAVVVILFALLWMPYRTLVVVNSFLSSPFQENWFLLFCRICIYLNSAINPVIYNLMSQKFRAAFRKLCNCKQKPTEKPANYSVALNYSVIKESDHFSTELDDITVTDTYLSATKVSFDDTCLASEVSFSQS
Progesterone receptor (Homo sapiens), sequence (P06401 whole entry, looked up): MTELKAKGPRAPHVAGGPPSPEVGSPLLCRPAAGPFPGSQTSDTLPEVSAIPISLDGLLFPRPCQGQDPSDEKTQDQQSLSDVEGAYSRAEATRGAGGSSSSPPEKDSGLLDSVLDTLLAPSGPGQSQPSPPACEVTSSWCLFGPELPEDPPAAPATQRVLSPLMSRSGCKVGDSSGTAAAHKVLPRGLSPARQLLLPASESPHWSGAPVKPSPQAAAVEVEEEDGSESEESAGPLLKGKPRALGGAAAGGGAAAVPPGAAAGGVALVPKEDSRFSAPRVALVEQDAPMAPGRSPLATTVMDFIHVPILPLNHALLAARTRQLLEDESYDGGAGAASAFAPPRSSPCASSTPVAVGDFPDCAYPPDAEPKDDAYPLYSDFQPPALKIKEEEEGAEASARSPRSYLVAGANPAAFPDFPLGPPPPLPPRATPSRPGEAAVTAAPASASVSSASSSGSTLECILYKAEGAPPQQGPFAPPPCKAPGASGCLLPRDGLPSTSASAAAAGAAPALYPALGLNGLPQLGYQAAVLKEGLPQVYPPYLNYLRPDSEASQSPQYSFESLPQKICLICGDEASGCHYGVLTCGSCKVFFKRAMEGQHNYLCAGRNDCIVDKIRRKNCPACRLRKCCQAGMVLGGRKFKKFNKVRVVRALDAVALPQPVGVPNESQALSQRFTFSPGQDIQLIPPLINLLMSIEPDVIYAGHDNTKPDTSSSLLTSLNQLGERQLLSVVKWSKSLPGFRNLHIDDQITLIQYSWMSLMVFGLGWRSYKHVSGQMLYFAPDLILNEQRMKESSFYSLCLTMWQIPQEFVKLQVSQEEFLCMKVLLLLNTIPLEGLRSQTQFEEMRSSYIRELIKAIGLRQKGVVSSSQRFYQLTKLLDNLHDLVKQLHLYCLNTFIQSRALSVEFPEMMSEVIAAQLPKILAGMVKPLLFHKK

`[O]=[Cr][O][Cr]=[O]`: the Potency result in assay [1], in assay [2], in assay [3], in assay [4], in assay [5] and in [6] was “inactive” each time. The Potency entry in assay [7], in assay [9] and in assay [10] was “inactive” each time. For the same compound, the result in assay [8] was inactive.

As to `CC1(C)C(C=C(Cl)Cl)C1C(=O)OC(C#N)c1ccc(F)c(Oc2ccccc2)c1` (configuration not stated), the Potency entry in assay [1], in [2], in assay [4], in assay [5], in assay [6] and in assay [7] was “inactive” in each case. Further, the Potency entry in assay [9] and in assay [10] was “inactive” in each case. In addition, the Potency in [3] is 13.7 µM (active).

With `C=CCBr`, the Potency result in assay [1], in assay [2], in assay [3], in [4], in [5] and in assay [6] was “inactive” in each case. Further, the Potency result in assay [7], in [9] and in [10] was “inactive” throughout. Further, the call in [8] was inactive.

Consider `CC(=O)[O-].CC(=O)[O-].O.O.O.[Pb+2]`, for which the Potency result in assay [1], in assay [2], in assay [3], in assay [4], in [5] and in assay [7] was “inactive” each time. Further, the outcome in assay [8] was inactive.

Consider `O=[N+]([O-])c1ccc(CCl)cc1`, for which the Potency entry in assay [1], in assay [2], in assay [3], in [4], in assay [6] and in [7] was “inactive” in each case.

Turning to `O=c1c2ccccc2c(=O)c2c1cc(Cl)c1[nH]c3c([nH]c12)c(Cl)cc1c(=O)c2ccccc2c(=O)c13`, the Potency result in assay [1], in assay [2], in [3], in assay [4], in assay [5] and in assay [6] was “inactive” each time. Besides, the Potency result in assay [7], in assay [9] and in [10] was “inactive” in each case. The outcome in assay [8] was inactive.

As for `CN(C)C(=S)SSC(=S)N(C)C`, the Potency in assay [1] was 30.2 µM (active) and 30.6 µM (active); in assay [3], 0.135 µM (active); in assay [4], 170 nM (active) and 386 nM (active) and 266 nM (active); in assay [5], 344 nM (active) and 298 nM (active); in assay [6], 19.2 µM (active) and 43.6 µM (active) and 26.8 µM (active); in [7], 34.2 µM (active) and inactive. Besides, the Potency result in assay [2] was “inactive”. Moreover, the compound was called inactive in [8].

Take `O=C(CCCCl)c1ccc(F)cc1`: the Potency entry in assay [1], in [2], in [3], in assay [4], in assay [5] and in assay [6] was “inactive” in each case. The Potency entry in assay [7] was “inactive”. In addition, in [8], the result was inactive.

Take `C=Cc1cccc(CCl)c1`: the Potency entry in assay [1], in assay [2], in assay [3], in assay [4], in [5] and in assay [6] was “inactive” in each case. Also, the Potency result in assay [7], in [9] and in assay [10] was “inactive” each time.

Consider `CNC(=O)CSP(=O)(OC)OC`, for which the Potency result in assay [1], in [2], in assay [3], in [4], in [6] and in assay [7] was “inactive” throughout. Also, the compound was classed as inactive in assay [8].

On to `CC(C)N(C(=O)SC/C(Cl)=C/Cl)C(C)C`, for which the Potency entry in assay [1], in assay [2], in assay [3], in assay [4], in assay [5] and in assay [6] was “inactive” in each case. For the same compound, the Potency result in assay [7] was “inactive”.

As to `CN=C=O`, the Potency result in [1], in [2], in assay [3], in assay [4], in assay [5] and in assay [7] was “inactive” in each case.

On to `CCN(CC)C(=O)N[C@@H]1C=C2c3cccc4[nH]cc(c34)C[C@@H]2N(C)C1`, for which the Potency entry in [1], in assay [2], in assay [3], in assay [4], in assay [6] and in assay [7] was “inactive” each time. Also, the Potency entry in [9] and in assay [10] was “inactive” throughout. In addition, in [8], the call was inactive.

As for `Cc1nn(-c2cc(NS(C)(=O)=O)c(Cl)cc2Cl)c(=O)n1C(F)F`, the Potency entry in assay [1], in assay [2], in assay [3], in assay [4], in assay [5] and in assay [6] was “inactive” throughout. Besides, the Potency result in assay [7], in assay [9] and in assay [10] was “inactive” each time. Moreover, the outcome in assay [8] was inactive.

Take `C#CCO`: the Potency entry in assay [1], in assay [2], in assay [3], in assay [4], in [5] and in [7] was “inactive” in each case. Further, the Potency result in assay [9] and in [10] was “inactive” in each case. Moreover, the call in assay [8] was inactive.

For `Cc1cnc2c(C(=O)O)c(Cl)ccc2c1`, the Potency entry in assay [1], in assay [2], in [3], in assay [6], in [7] and in assay [9] was “inactive” throughout. In addition, the Potency result in [10] was “inactive”. Besides, the compound was classed as inactive in assay [8].

For `CNC(=O)/C=C(\C)OP(=O)(OC)OC`, the Potency entry in [1], in assay [2], in [3], in assay [6], in [7] and in [9] was “inactive” each time. In addition, in assay [10], the Potency entry was “inactive”. In addition, the result in assay [8] was inactive.

Consider `CC(C)NCC(O)c1ccccc1Cl` (configuration not stated), for which the Potency result in [1], in [2], in assay [3], in [4], in [6] and in [7] was “inactive” in each case. For the same compound, the Potency entry in assay [9] and in assay [10] was “inactive” throughout. For the same compound, the call in assay [8] was inactive.

Turning to `CO/N=C(\C(=O)OC)c1ccccc1CO/N=C(\C)c1cccc(C(F)(F)F)c1`, the Potency in assay [1] is 30.6 µM (active); in assay [3], 6.86 µM (active). In addition, the Potency result in assay [2], in [4], in [7], in assay [9] and in assay [10] was “inactive” each time. Besides, the result in assay [8] was inactive.

As for `O=Cc1ccccc1`, the Potency entry in assay [1], in assay [2], in [3], in assay [4], in [6] and in [7] was “inactive” throughout. Also, the Potency entry in [9] and in assay [10] was “inactive” throughout. For the same compound, the call in assay [8] was inactive.

Turning to `CC(=O)C(Cl)C(=O)N(C)C` (configuration not stated), the Potency entry in assay [1], in assay [2], in [3], in [4], in [6] and in [7] was “inactive” each time. The Potency result in [9] and in assay [10] was “inactive” in each case.

For `O=[N+]([O-])C(Br)Br`, the Potency result in [1], in [2], in assay [3], in assay [5], in assay [6] and in [7] was “inactive” throughout. For the same compound, the Potency result in assay [9] and in assay [10] was “inactive” throughout. Besides, the compound was called inactive in assay [8].

For the compound `CNN`, the Potency result in [1], in [2], in assay [3], in assay [5], in assay [6] and in [7] was “inactive” each time. The call in assay [8] was inactive.

Take `CCCCCCCCCCCCCCn1cc[n+](C)c1`: the Potency was 15.4 µM (active) and 24.1 µM (active) in assay [1]; 30.7 µM (active) and 42.8 µM (active) and inactive in assay [5]; 49.1 µM (active) and 38.5 µM (active) and inactive in assay [7]. The Potency result in assay [2] and in [3] was “inactive” in each case. Further, the compound was called inactive in assay [8].
